# TDP1 block: qHTS Assay for Inhibitors of Tyrosyl-DNA Phosphodiesterase (TDP1). recombinant TDP1, AlphaScreen DNA substrate cleavage. Potency, µM (doses to about 130 µM), without a hit: at the highest dose activity change, negative = inhibition, usual class: inhibitors. 350,000 compounds, 0.28% hits. AID 485290, 2010; note: potency is the fitted concentration of half-maximal effect; nearly all actives have a fitted effect of over 40% in size
# Target sequence (Q9NUW8 whole entry, looked up): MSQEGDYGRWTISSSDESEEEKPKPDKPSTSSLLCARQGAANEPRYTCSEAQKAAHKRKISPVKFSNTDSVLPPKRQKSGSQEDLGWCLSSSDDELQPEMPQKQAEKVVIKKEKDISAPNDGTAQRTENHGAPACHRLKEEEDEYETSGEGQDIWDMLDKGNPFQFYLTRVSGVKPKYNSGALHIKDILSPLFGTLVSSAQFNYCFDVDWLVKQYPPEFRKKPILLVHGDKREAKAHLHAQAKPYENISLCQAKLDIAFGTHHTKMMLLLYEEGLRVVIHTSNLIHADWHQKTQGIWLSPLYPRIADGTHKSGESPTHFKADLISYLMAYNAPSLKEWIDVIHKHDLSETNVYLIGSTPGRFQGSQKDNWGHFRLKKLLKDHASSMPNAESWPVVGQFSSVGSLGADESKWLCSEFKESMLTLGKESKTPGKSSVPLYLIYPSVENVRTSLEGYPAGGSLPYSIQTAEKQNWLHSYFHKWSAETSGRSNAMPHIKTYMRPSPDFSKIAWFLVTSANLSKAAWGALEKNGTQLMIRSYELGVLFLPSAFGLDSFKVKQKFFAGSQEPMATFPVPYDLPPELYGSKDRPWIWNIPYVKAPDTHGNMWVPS
#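 Steps: enzyme plus compound, 15 min RT; add biotin/phosphotyrosine-FITC oligonucleotide (15 nM final), react 5 min; add donor/acceptor beads (10 ug/ml final), 10 min; read AlphaScreen. Tdp1 at 1 nM final.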
# ELG1 repair inh: qHTS screen for small molecules that inhibit ELG1-dependent DNA repair in human embryonic kidney (HEK293T) cells expressing luciferase-tagged ELG1. HEK293T ELG1-luciferase reporter, luminescence, 16 h; DNA damage induced by 5-fluorouridine. Potency, µM (top dose mostly 46.1 µM), for inactives: top-dose activity change, negative = inhibition, hits mostly inhibitors. 330,000 compounds, 2.3% hits; note: potency is the fitted concentration of half-maximal effect; nearly all actives have a fitted effect of over 55% in size
#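 Luminescence from the luciferase reporter, measured 30 min after ONE-Glo reagent at room temperature, was the read-out. Beforehand, 2,000 cells per well were exposed for 16 hr at 37 °C to 5-fluorouridine together with compound or vehicle.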
# Giardia kill: Small Molecules that selectively kill Giardia lamblia: qHTS. Giardia lamblia trophozoite viability. activity change, % at 7.66 µM, hits read low. 340,000 compounds, 0.15% hits; in the data active = activity change below about -80%; inconclusive = between about -30% and that limit;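 note: parasites exposed to compound for two days anaerobically before the ATP read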
#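 Giardia lamblia trophozoites (100 cells/well) were incubated with compounds for 48 h at 37 deg C under anaerobic conditions. Viability was read as ATP content by one-step luminescence after 15-30 min at room temperature.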
# IL1B secr inh: qHTS for Inhibitors of Inflammasome Signaling: IL-1-beta AlphaLISA Primary Screen | THP-1 LPS/ATP IL-1B secretion, AlphaLISA, 16 h; hits give low values | activity change, % at 57.5 µM | 360,000 compounds, 4.7% hits; in the data active = activity change below about -50%; inconclusive = mostly about -30% to -49%
#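 THP-1 cells pretreated 1 hr with compounds (up to 57.5 uM final), then stimulated with LPS (250 ng/mL final) plus ATP (1.25 mM final); secreted IL-1B measured by AlphaLISA after 16 hr, decreased signal indicating inhibition.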
# TDP1 cell noCPT: qHTS for Inhibitors of human tyrosyl-DNA phosphodiesterase 1 (TDP1): qHTS in cells in absence of CPT; Potency, µM (series often up to 46.2 µM), without a hit: top-dose activity change, negative = growth inhibition, usual class: inhibitors; AID 686978, 2013; DT40 Tdp1-/- hTDP1 cells, no CPT, ATP luminescence, 48 h; 420,000 compounds, 15% hits; note: potency is the fitted concentration of half-maximal effect; nearly all actives have a fitted effect of over 55% in size
#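 Seeded 400 DT40-hTDP1 cells/well (vehicle DMSO, no 20 nM CPT); pinned compounds; ≥48 hr at 37 °C; CellTiter-Glo luminescence as viability measure.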
# TDP1 cell CPT: qHTS for Inhibitors of human tyrosyl-DNA phosphodiesterase 1 (TDP1): qHTS in cells in presence of CPT | chicken DT40 Tdp1-/-;hTDP1 cells + 20 nM CPT, ATP luminescence, 48 h | Potency, µM (highest dose often 46.2 µM), without a hit: at the highest dose activity change, negative = growth inhibition, most hits filed as inhibitors | 420,000 compounds, 12% hits | AID 686979, 2013; note: potency is the fitted concentration of half-maximal effect; nearly all actives have a fitted effect of over 55% in size
#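 Cell growth measured by CellTiter-Glo luminescence after a minimum 48 h, 37 C compound exposure with 20 nM CPT in Tdp1-knockout DT40 cells stably expressing hTDP1, seeded 400/well; qHTS titration format.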
# Numbers without * were called inactive; ? = inconclusive; / = no result shown; [ ] = remark or other dose. In the library only some 19% were active in any assay of this set; here they are far more common. Unless noted, calls come from the whole dose curve; as a rule, active = well fitted curve in the direction sought with a large enough effect; inconclusive = small, poorly fitted or top-dose-only effect, or another doubt; inactive = no such curve, though single readings can be large; an effect the other way counts as inactive or inconclusive. % is set by controls: 0 for no effect and ±100 for the full control effect.
SMILES,TDP1 block,ELG1 repair inh,Giardia kill,IL1B secr inh,TDP1 cell noCPT,TDP1 cell CPT
CC(C)=CC[C@@H](O)C1=CC(=O)c2c(O)ccc(O)c2C1=O,21%,/,/,/,/,/
O=C(NC1CCCCCC1)c1ccc(CS(=O)Cc2ccccc2Cl)o1 (centres undefined),4%,-6%,-4,-54*,?,?
CCOc1cc(-c2nc(-c3ccc(C)nc3OC)no2)cc(OCC)c1OCC,4%,5%,11,0,?,?
Cc1ccc(-n2nnnc2C(Cl)(Cl)c2nnnn2-c2ccc(C)cc2)cc1,7%,2%,-3,-78*,2.6µM*,2.9µM*
CC(C)N(c1ccccc1)c1ccc(NC(=S)NCCN(C)C)cc1,-2%,?,-4,/,21µM*,?
CCCC(=O)Nc1nc(-c2ccc3c(c2)CCN3S(C)(=O)=O)cs1,3%,?,3,?,23µM*,?
CCCCCCCCCOC(=O)C[n+]1csc(CCO)c1C,-3%,8%,7,-19,10µM*,?
CCOc1ccc(-c2nc(SCC(=O)Nc3ccc4c(c3)OCO4)c(-c3ccc(F)cc3)[nH]2)cc1,2%,/,/,/,?,-19%
O=C(C[C@H]1C[C@@H]2c3cc(NC(=O)c4ccc5c(c4)OCO5)ccc3O[C@@H]2[C@H](CO)O1)NCc1cc(F)ccc1F,/,/,/,-5,26µM*,?
Cc1ccc(C)c(CS(=O)(=O)c2cn(CC(=O)N3CCC(C)CC3)c3ccccc23)c1,0%,?,0,-18,16µM*,?
Cc1cccc(Cn2c(CNC(=O)c3ccccc3)nc3ccccc32)c1,-2%,/,/,/,?,-23%
Cn1c(=O)c2cc(NC(=O)NCCc3ccccc3)ccc2n1Cc1cccc(C(F)(F)F)c1,/,/,/,-10,23µM*,?
CC1(C)CCCN(Cc2c(O)ccc3c(=O)c(-c4nc5ccccc5s4)c(N)oc23)C1,6%,?,-19,55,13µM*,18µM*
O=C(N/N=C/c1cc(Br)c(O)c(Br)c1O)c1ccc2c(c1)OCCO2,4%,-7%,-6,66,8.2µM*,12µM*
CCn1c(=O)c2cc(C(=O)N3CCCC3)sc2c2ccccc21,/,-12%,/,/,/,/
Cc1ccc(CNC(=O)CSc2nc(=O)[nH]c3c2CCCC3)cc1,5%,/,/,/,2%,3%
O=C1c2cc(S(=O)(=O)NCCO)ccc2-c2ccc(S(=O)(=O)NCCO)cc21,-8%,-19%,-7,-13,-17%,30%
CCc1cc(C(=O)N2CCCC(C(=O)c3ccc(C(F)(F)F)cc3)C2)n(C)n1 (centres undefined),/,-8%,6,0,?,?
Oc1cccc(C=NN=C2c3ccccc3-c3ccccc32)c1,/,/,-10,-19,-30%,-2%
CCOc1ccc(NC(=O)c2ccc(NC(=O)c3ccc(CN4CCOCC4)cc3)cc2)cc1,0%,2%,38,0,-18%,-5%
CCN(CC)S(=O)(=O)c1ccc(C(=O)Nn2cnnc2)cc1,/,-2%,11,42,31%,-3%
O=S(=O)(Nc1ccc2c(c1)nc1n2CCN(Cc2ccccc2)C1)c1ccccc1,6%,-17%,1,-1,23µM*,23µM*
O=S(=O)(c1ccc(F)cc1)c1snnc1-c1ccccc1,-2%,-13%,-2,-100*,2.9µM*,4.1µM*
CCOC(=O)N1CCC(Nc2ncnc3c2cnn3-c2ccccc2)CC1,0%,?,1,-9,11µM*,?
CC(C)c1nnc(NC(=O)CCC(=O)N2CCC(Cc3ccccc3)CC2)s1,5%,-2%,-11,20,-21%,?
SMILES,TDP1 block,ELG1 repair inh,Giardia kill,IL1B secr inh,TDP1 cell noCPT,TDP1 cell CPT
COc1cccc(NC2C=CS(=O)(=O)C2)c1 (centres undefined),-2%,-12%,-2,-17,7%,7%
Cc1ccc(OCC(=O)N2CCC3(CC2)CC(=O)c2ccccc2O3)cc1,-9%[0.505 µM],-18%,-28,-2,13µM*,21µM*
COc1ccc(N2C(=O)CN(Cc3cc(OC)c(OC)c(OC)c3)C2=S)cc1,5%,?,10,8,23µM*,16µM*
C1CCN(CC2CCCCN2)CC1 (centres undefined),/,/,1,4,12%,-12%
NC(=O)C1CCCN(CCc2ccccc2)C1 (centres undefined),0%,-17%,0,6,-11%,-14%
Fc1ccc(-n2ncc3c(Nc4ccc(Oc5ccc(Cl)cc5)cc4)ncnc32)cc1,-3%,/,/,/,18µM*,?
Cc1cccc2cc(-c3ccccc3)c(-c3ccccc3)c[n+]12,8%,-25%,6,-3,7.3µM*,8.2µM*
CN1CCN(c2ccc(C(=O)c3ccccc3)cc2[N+](=O)[O-])CC1,3%,2%,28,-53*,?,0%
C#CCOC(=O)C[N+](C)(C)CC#Cc1ccccc1,0%,-1%,-14,7,8%,2%
Cc1nc(C(F)(F)F)ccc1C(=O)N1CCC1(C)C(=O)NCc1cccs1 (centres undefined),/,/,/,-18,-8%,-9%
O=C(O)c1ccc(S(=O)(=O)N2CCc3ccccc3C2)cc1,1%,-17%,-6,81,15%,0%
NNC(=O)C(=O)NCCCN1CCOCC1,1%,-10%,?,17,-6%,5%
CCCCCCCN1CCC(=O)N([C@H](CO)Cc2ccccc2)CC1,/,-10%,27,-10,13µM*,21µM*
C=C1C(=O)OC2C1CC/C(C)=C/CCC1(C)OC21 (centres undefined),5%[56.1 µM],/,/,/,2.9µM*,2.3µM*
COc1ccc(NC(=O)c2cccn2-c2nnc(N3CCCCC3)s2)cc1,3%,/,7,/,?,?

# Bioassay records as filed in PubChem BioAssay.
